Results filed as inconclusive are left out. A number with no mark means an inactive call. The call rests on the fitted dose curve; in most records, active means well fitted inhibition curve with a large enough effect; inconclusive means small, poorly fitted or top-dose-only effect; inactive means flat fitted curve, though single readings scatter.
Assay: Drug repurposing screens with cells derived from glioblastoma tumor samples (AID 1345199); further: nearly all actives have a fitted effect of over 40% in size
Details: GBM patient neurospheres viability, ATP luminescence, 48 h; at 20 µM (top of the series); tumour line C
How it was run: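 Primary testing used CD133+ neurospheres from four GBM patients, seven concentrations, 48 h exposure and ATP-based viability; confirmation added three slower-growing patient lines.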
On the % scale 0 is the no-effect control and ±100 the full control effect.

Question: For `Clc1ccc(C(Cn2ccnc2)OCc2csc3c(Cl)cccc23)c(Cl)c1` (configuration not stated), which activity, negative = cell killing is on record?
Answer: 2.67%

Question: Which activity, negative = cell killing does the source give for `CC[C@H]1[C@@H]2C[C@H]3[C@@H]4N(C)c5ccccc5[C@]45C[C@@H](C2[C@H]5O)N3[C@@H]1O` (some centres not stated) here?
Answer: 5.4%

Question: With `CCNC1(c2cccs2)CCCCC1=O` (configuration not stated) as the molecule, how does the activity, negative = cell killing read?
Answer: -10.7%

Question: With `C[C@]12CCC(=O)C=C1C=C[C@@H]1[C@@H]2CC[C@@]2(C)[C@H]1CC[C@@]2(O)CCC(=O)O` as the molecule, how does the activity, negative = cell killing read?
Answer: 15.7%

Same assay, conditions: GBM patient neurospheres viability, ATP luminescence, 48 h; at 21.2 µM (top of the series); tumour line B

Question: For `Clc1ccc(C(Cn2ccnc2)OCc2csc3c(Cl)cccc23)c(Cl)c1` (configuration not stated), which activity, negative = cell killing is on record?
Answer: -18.1%

Question: For `CC[C@H]1[C@@H]2C[C@H]3[C@@H]4N(C)c5ccccc5[C@]45C[C@@H](C2[C@H]5O)N3[C@@H]1O` (some centres not stated), which activity, negative = cell killing is on record?
Answer: 2.75%

Question: For `CCNC1(c2cccs2)CCCCC1=O` (configuration not stated), which activity, negative = cell killing is on record?
Answer: 2.65%

Question: With `C[C@]12CCC(=O)C=C1C=C[C@@H]1[C@@H]2CC[C@@]2(C)[C@H]1CC[C@@]2(O)CCC(=O)O` as the molecule, how does the activity, negative = cell killing read?
Answer: -2.69%

Same assay, conditions: GBM patient neurospheres viability, ATP luminescence, 48 h; at 21.2 µM (top of the series); tumour line D

Question: For `CC[C@H]1[C@@H]2C[C@H]3[C@@H]4N(C)c5ccccc5[C@]45C[C@@H](C2[C@H]5O)N3[C@@H]1O` (some centres not stated), which activity, negative = cell killing is on record?
Answer: 6.31%

Question: With `CCNC1(c2cccs2)CCCCC1=O` (configuration not stated) as the molecule, how does the activity, negative = cell killing read?
Answer: -6.43%

Question: For `C[C@]12CCC(=O)C=C1C=C[C@@H]1[C@@H]2CC[C@@]2(C)[C@H]1CC[C@@]2(O)CCC(=O)O`, which activity, negative = cell killing is on record?
Answer: -8.65%

Same assay, conditions: GBM patient neurospheres viability, ATP luminescence, 48 h; at 45.9 µM (top of the series); tumour line B

Question: With `C[N+]1(C)CCCCC1COC(=O)C(O)(c1ccccc1)c1ccccc1` (configuration not stated) as the molecule, how does the activity, negative = cell killing read?
Answer: -0.912%

Question: With `O=C(CCl)c1ccc(Oc2ccc(C(=O)CCl)cc2)cc1` as the molecule, how does the activity, negative = cell killing read?
Answer: -24.4%

Question: Which activity, negative = cell killing does the source give for `O=C1CCCCC1CN1CCCCC1` (configuration not stated) here?
Answer: -12.3%

Question: For `C[C@@H]1[C@@H]2Cc3ccc(O)cc3[C@@]1(C)CCN2CC1CC1`, which activity, negative = cell killing is on record?
Answer: -1.24%

Question: Which activity, negative = cell killing does the source give for `CCOP(=O)(OCC)O/C(=C/Cl)c1ccc(Cl)cc1Cl` here?
Answer: -17.8%

Question: With `Clc1ccc(C2(Cn3cncn3)OCCO2)c(Cl)c1` as the molecule, how does the activity, negative = cell killing read?
Answer: -15.5%

Question: With `O=c1[nH]cc(N(CCCl)CCCl)c(=O)[nH]1` as the molecule, how does the activity, negative = cell killing read?
Answer: -11%

Question: For `CC(=O)OC1CN2CCC1CC2` (configuration not stated), which activity, negative = cell killing is on record?
Answer: -1.18%

Question: Which activity, negative = cell killing does the source give for `O=C1CN(O)C(c2ccccc2)=c2cc(Cl)ccc2=N1` here?
Answer: -13.2%

Question: Which activity, negative = cell killing does the source give for `O=C(NC(=O)c1c(F)cccc1F)Nc1ccc(Cl)c(Oc2ncc(C(F)(F)F)cc2Cl)c1` here?
Answer: -0.522%

Question: With `O=C(NCNC(=O)NC1C(=O)NC(=O)N1CO)NC1C(=O)NC(=O)N1CO` (configuration not stated) as the molecule, how does the activity, negative = cell killing read?
Answer: -11.9%

Question: Which activity, negative = cell killing does the source give for `Cc1cccc(C(C)c2cnc[nH]2)c1C` (configuration not stated) here?
Answer: -17.4%

Question: Which activity, negative = cell killing does the source give for `C[C@@H](Cc1ccccc1)N(C)C` here?
Answer: -4.88%

Question: Which activity, negative = cell killing does the source give for `C#CC(C)(O)CC` (configuration not stated) here?
Answer: -22.2%

Question: Which activity, negative = cell killing does the source give for `CCCC(C)C1(CC)C(=O)NC(=O)NC1=O` (configuration not stated) here?
Answer: -11.9%

Question: For `C=CCC1(C(C)CCC)C(=O)N=C(S)NC1=O` (configuration not stated), which activity, negative = cell killing is on record?
Answer: -7.88%

Question: Which activity, negative = cell killing does the source give for `CN(C)CCCCCCN(C)C` (tested in a mixture with another compound) here?
Answer: -12.5%

Question: Which activity, negative = cell killing does the source give for `C[C@]12CC[C@H]3[C@@H](CCC4=C(O)C(=O)CC[C@@H]43)[C@@H]1CC[C@@H]2OC(=O)CCC1CCCC1` here?
Answer: -11.4%

Question: For `CC(=O)O[C@H]1CC[C@H]2[C@@H]3CCC4=CC(=O)CCC4=C3C=C[C@]12C`, which activity, negative = cell killing is on record?
Answer: -12.7%

Question: For `CCCCNCC(O)c1ccc(O)cc1` (configuration not stated), which activity, negative = cell killing is on record?
Answer: -14.1%

Question: With `Cc1ccccc1-n1c(CF)nc2ccc(N)cc2c1=O` as the molecule, how does the activity, negative = cell killing read?
Answer: -13.6%

Question: Which activity, negative = cell killing does the source give for `C[C@]12CC[C@H]3[C@@H](CC[C@@]45O[C@@H]4C(O)=C(C#N)C[C@]35C)[C@@H]1CC[C@@H]2O` here?
Answer: 0.146%

Question: Which activity, negative = cell killing does the source give for `c1ccc2sc(SNC3CCCCC3)nc2c1` here?
Answer: -13.7%

Question: Which activity, negative = cell killing does the source give for `C=CCN1CC[C@]23c4c5ccc(O)c4O[C@H]2[C@@H](O)C=C[C@H]3[C@H]1C5` here?
Answer: -22.5%

Question: Which activity, negative = cell killing does the source give for `C=CCN(C1=NCCN1)c1c(Cl)cccc1Cl` here?
Answer: -5.59%

Question: For `O=P(O)(O)C(Cl)(Cl)P(=O)(O)O`, which activity, negative = cell killing is on record?
Answer: 1.35%

Question: Which activity, negative = cell killing does the source give for `CCC1(CC)C(=O)NC(=O)N(C)C1=O` here?
Answer: -3.71%

Question: For `COC(=O)[C@@H]1[C@H]2CC[C@@H](C[C@H]1OC(=O)c1ccccc1)N2C`, which activity, negative = cell killing is on record?
Answer: -0.119%

Question: For `CCC(=O)O[C@]1(c2ccccc2)CCN(C)C[C@H]1C`, which activity, negative = cell killing is on record?
Answer: -13.3%

Question: For `CC(Cc1ccccc1)NC=O` (configuration not stated), which activity, negative = cell killing is on record?
Answer: -10.4%

Question: With `NCC(O)c1cccc(O)c1` (configuration not stated) as the molecule, how does the activity, negative = cell killing read?
Answer: -9.47%

Reference: PubChem BioAssay (NCATS)
